# Assay results reported in the supplement of paper PMC4466140.
# B1: unnamed (peptide)
# chain: APKHAPPPVPNETDN
# B2: unnamed (peptide)
# chain: PALPSLPPPPLLNVD
# Molecular target: CaNbp2
# Test: SPOT peptide array binding signal intensity (averaged, normalized) (arbitrary units (background-subtracted, floor 0; scale differs between SH3 domains)); higher = stronger binding of the SH3 domain to the peptide
# Summary of the method: (§1)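 GST-fused SH3 domains from four yeast species were expressed in E. coli BL21(DE3), purified on glutathione Sepharose and incubated at 10 μg/ml overnight at 4°C in TBS-based blocking buffer on cellulose membranes carrying synthetic 15-mer peptides, with cysteines replaced by serines. Bound protein was detected with anti-GST antibody, an HRP anti-mouse secondary and luminol, then imaged and quantified with Genespotter. Binding signal is the normalized, background-subtracted spot intensity averaged over replicates, in arbitrary units that differ between domains.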
row,Binder,SPOT peptide array binding signal intensity
1,B1,≤ 0
2,B2,≤ 0

# Molecular target: CaRvs167
# Test: as above
# Summary of the method: as §1
row,Binder,SPOT peptide array binding signal intensity
1,B1,≤ 0
2,B2,≤ 0

# Molecular target: CaRvs167-3
# Test: as above
# Summary of the method: as §1
row,Binder,SPOT peptide array binding signal intensity
1,B1,≤ 0
2,B2,≤ 0

# Molecular target: CaSho1
# Test: as above
# Summary of the method: as §1
row,Binder,SPOT peptide array binding signal intensity
1,B1,≤ 0
2,B2,8.5

# Molecular target: CaSla1-D1-D2
# Test: as above
# Summary of the method: as §1
row,Binder,SPOT peptide array binding signal intensity
1,B1,≤ 0
2,B2,≤ 0

# Molecular target: CaSla1-D3
# Test: as above
# Summary of the method: as §1
row,Binder,SPOT peptide array binding signal intensity
1,B1,≤ 0
2,B2,≤ 0

# Molecular target: ScAbp1
# Test: as above
# Summary of the method: as §1
row,Binder,SPOT peptide array binding signal intensity
1,B1,≤ 0
2,B2,≤ 0

# Molecular target: ScBbc1
# Test: as above
# Summary of the method: as §1
row,Binder,SPOT peptide array binding signal intensity
1,B1,≤ 0
2,B2,≤ 0

# Molecular target: ScBem1-D1
# Test: as above
# Summary of the method: as §1
row,Binder,SPOT peptide array binding signal intensity
1,B1,≤ 0
2,B2,≤ 0

# Molecular target: ScBzz1-D1
# Test: as above
# Summary of the method: as §1
row,Binder,SPOT peptide array binding signal intensity
1,B1,618
2,B2,15.5

# Molecular target: ScBzz1-D2
# Test: as above
# Summary of the method: as §1
row,Binder,SPOT peptide array binding signal intensity
1,B1,≤ 0
2,B2,10.5

# Molecular target: ScCyk3
# Test: as above
# Summary of the method: as §1
row,Binder,SPOT peptide array binding signal intensity
1,B1,≤ 0
2,B2,≤ 0

# Molecular target: ScFus1
# Test: as above
# Summary of the method: as §1
row,Binder,SPOT peptide array binding signal intensity
1,B1,≤ 0
2,B2,≤ 0

# Molecular target: ScHof1
# Test: as above
# Summary of the method: as §1
row,Binder,SPOT peptide array binding signal intensity
1,B1,≤ 0
2,B2,3250

# Molecular target: ScHse1
# Test: as above
# Summary of the method: as §1
row,Binder,SPOT peptide array binding signal intensity
1,B1,≤ 0
2,B2,128

# Molecular target: ScLsb1
# Test: as above
# Summary of the method: as §1
row,Binder,SPOT peptide array binding signal intensity
1,B1,≤ 0
2,B2,≤ 0

# Molecular target: ScLsb2
# Test: as above
# Summary of the method: as §1
row,Binder,SPOT peptide array binding signal intensity
1,B1,≤ 0
2,B2,≤ 0

# Molecular target: ScLsb3
# Test: as above
# Summary of the method: as §1
row,Binder,SPOT peptide array binding signal intensity
1,B1,≤ 0
2,B2,6.5

# Molecular target: ScLsb4
# Test: as above
# Summary of the method: as §1
row,Binder,SPOT peptide array binding signal intensity
1,B1,≤ 0
2,B2,≤ 0

# Molecular target: ScMyo3
# Test: as above
# Summary of the method: as §1
row,Binder,SPOT peptide array binding signal intensity
1,B1,1380
2,B2,1950

# Molecular target: ScMyo5
# Test: as above
# Summary of the method: as §1
row,Binder,SPOT peptide array binding signal intensity
1,B1,1230
2,B2,1820

# Molecular target: ScNbp2
# Test: as above
# Summary of the method: as §1
row,Binder,SPOT peptide array binding signal intensity
1,B1,≤ 0
2,B2,≤ 0

# Molecular target: ScPex13
# Test: as above
# Summary of the method: as §1
row,Binder,SPOT peptide array binding signal intensity
1,B1,≤ 0
2,B2,≤ 0

# Molecular target: ScRvs167
# Test: as above
# Summary of the method: as §1
row,Binder,SPOT peptide array binding signal intensity
1,B1,≤ 0
2,B2,≤ 0

# Molecular target: ScSho1
# Test: as above
# Summary of the method: as §1
row,Binder,SPOT peptide array binding signal intensity
1,B1,≤ 0
2,B2,542

# Molecular target: ScSla1-D1-D2
# Test: as above
# Summary of the method: as §1
row,Binder,SPOT peptide array binding signal intensity
1,B1,≤ 0
2,B2,≤ 0

# Molecular target: ScSla1-D3
# Test: as above
# Summary of the method: as §1
row,Binder,SPOT peptide array binding signal intensity
1,B1,≤ 0
2,B2,1.25

# Molecular target: SpAbp1-D1
# Test: as above
# Summary of the method: as §1
row,Binder,SPOT peptide array binding signal intensity
1,B1,≤ 0
2,B2,≤ 0

# Molecular target: SpBbc1
# Test: as above
# Summary of the method: as §1
row,Binder,SPOT peptide array binding signal intensity
1,B1,≤ 0
2,B2,1

# Molecular target: SpBzz1-D1
# Test: as above
# Summary of the method: as §1
row,Binder,SPOT peptide array binding signal intensity
1,B1,≤ 0
2,B2,94

# Molecular target: SpBzz1-D2
# Test: as above
# Summary of the method: as §1
row,Binder,SPOT peptide array binding signal intensity
1,B1,≤ 0
2,B2,1

# Molecular target: SpCyk3
# Test: as above
# Summary of the method: as §1
row,Binder,SPOT peptide array binding signal intensity
1,B1,≤ 0
2,B2,≤ 0

# Molecular target: SpHof1
# Test: as above
# Summary of the method: as §1
row,Binder,SPOT peptide array binding signal intensity
1,B1,≤ 0
2,B2,≤ 0

# Molecular target: SpHof1-2
# Test: as above
# Summary of the method: as §1
row,Binder,SPOT peptide array binding signal intensity
1,B1,≤ 0
2,B2,1210

# Molecular target: SpHof1-3
# Test: as above
# Summary of the method: as §1
row,Binder,SPOT peptide array binding signal intensity
1,B1,≤ 0
2,B2,326

# Molecular target: SpHse1
# Test: as above
# Summary of the method: as §1
row,Binder,SPOT peptide array binding signal intensity
1,B1,140
2,B2,≤ 0

# Molecular target: SpLsb1
# Test: as above
# Summary of the method: as §1
row,Binder,SPOT peptide array binding signal intensity
1,B1,≤ 0
2,B2,≤ 0

# Molecular target: SpLsb4
# Test: as above
# Summary of the method: as §1
row,Binder,SPOT peptide array binding signal intensity
1,B1,≤ 0
2,B2,≤ 0

# Molecular target: SpMyo1
# Test: as above
# Summary of the method: as §1
row,Binder,SPOT peptide array binding signal intensity
1,B1,691
2,B2,1260

# Molecular target: SpNbp2
# Test: as above
# Summary of the method: as §1
row,Binder,SPOT peptide array binding signal intensity
1,B1,≤ 0
2,B2,≤ 0

# Molecular target: SpPex13
# Test: as above
# Summary of the method: as §1
row,Binder,SPOT peptide array binding signal intensity
1,B1,≤ 0
2,B2,≤ 0

# Molecular target: SpRvs167
# Test: as above
# Summary of the method: as §1
row,Binder,SPOT peptide array binding signal intensity
1,B1,2.5
2,B2,0.5

# Molecular target: SpSla1-D1-D2
# Test: as above
# Summary of the method: as §1
row,Binder,SPOT peptide array binding signal intensity
1,B1,≤ 0
2,B2,≤ 0

# Molecular target: SpSla1-D3
# Test: as above
# Summary of the method: as §1
row,Binder,SPOT peptide array binding signal intensity
1,B1,≤ 0
2,B2,≤ 0

# Molecular target: AgAbp1
# Test: as above
# Summary of the method: as §1
row,Binder,SPOT peptide array binding signal intensity
1,B2,≤ 0

# Molecular target: AgBbc1
# Test: as above
# Summary of the method: as §1
row,Binder,SPOT peptide array binding signal intensity
1,B2,0.5

# Molecular target: AgBem1-D1
# Test: as above
# Summary of the method: as §1
row,Binder,SPOT peptide array binding signal intensity
1,B2,≤ 0

# Molecular target: AgBzz1-D1
# Test: as above
# Summary of the method: as §1
row,Binder,SPOT peptide array binding signal intensity
1,B2,≤ 0

# Molecular target: AgBzz1-D2
# Test: as above
# Summary of the method: as §1
row,Binder,SPOT peptide array binding signal intensity
1,B2,8.5

# Molecular target: AgCyk3
# Test: as above
# Summary of the method: as §1
row,Binder,SPOT peptide array binding signal intensity
1,B2,≤ 0

# Molecular target: AgFus1
# Test: as above
# Summary of the method: as §1
row,Binder,SPOT peptide array binding signal intensity
1,B2,≤ 0

# Molecular target: AgHof1
# Test: as above
# Summary of the method: as §1
row,Binder,SPOT peptide array binding signal intensity
1,B2,1370

# Molecular target: AgHse1
# Test: as above
# Summary of the method: as §1
row,Binder,SPOT peptide array binding signal intensity
1,B2,≤ 0

# Molecular target: AgLsb1
# Test: as above
# Summary of the method: as §1
row,Binder,SPOT peptide array binding signal intensity
1,B2,≤ 0

# Molecular target: AgLsb4
# Test: as above
# Summary of the method: as §1
row,Binder,SPOT peptide array binding signal intensity
1,B2,≤ 0

# Molecular target: AgMyo5
# Test: as above
# Summary of the method: as §1
row,Binder,SPOT peptide array binding signal intensity
1,B2,2040

# Molecular target: AgNbp2
# Test: as above
# Summary of the method: as §1
row,Binder,SPOT peptide array binding signal intensity
1,B2,≤ 0

# Molecular target: AgRvs167
# Test: as above
# Summary of the method: as §1
row,Binder,SPOT peptide array binding signal intensity
1,B2,≤ 0

# Molecular target: AgSho1
# Test: as above
# Summary of the method: as §1
row,Binder,SPOT peptide array binding signal intensity
1,B2,77.5

# Molecular target: AgSla1-D1-D2
# Test: as above
# Summary of the method: as §1
row,Binder,SPOT peptide array binding signal intensity
1,B2,≤ 0

# Molecular target: AgSla1-D3
# Test: as above
# Summary of the method: as §1
row,Binder,SPOT peptide array binding signal intensity
1,B2,≤ 0

# Molecular target: CaAbp1-D1
# Test: as above
# Summary of the method: as §1
row,Binder,SPOT peptide array binding signal intensity
1,B2,12

# Molecular target: CaAbp1-D2
# Test: as above
# Summary of the method: as §1
row,Binder,SPOT peptide array binding signal intensity
1,B2,22

# Molecular target: CaBbc1
# Test: as above
# Summary of the method: as §1
row,Binder,SPOT peptide array binding signal intensity
1,B2,≤ 0

# Molecular target: CaBem1-D1
# Test: as above
# Summary of the method: as §1
row,Binder,SPOT peptide array binding signal intensity
1,B2,≤ 0

# Molecular target: CaBzz1-D1
# Test: as above
# Summary of the method: as §1
row,Binder,SPOT peptide array binding signal intensity
1,B2,≤ 0

# Molecular target: CaBzz1-D2
# Test: as above
# Summary of the method: as §1
row,Binder,SPOT peptide array binding signal intensity
1,B2,1

# Molecular target: CaCyk3
# Test: as above
# Summary of the method: as §1
row,Binder,SPOT peptide array binding signal intensity
1,B2,≤ 0

# Molecular target: CaFus1
# Test: as above
# Summary of the method: as §1
row,Binder,SPOT peptide array binding signal intensity
1,B2,≤ 0

# Molecular target: CaHof1
# Test: as above
# Summary of the method: as §1
row,Binder,SPOT peptide array binding signal intensity
1,B2,1170

# Molecular target: CaHse1
# Test: as above
# Summary of the method: as §1
row,Binder,SPOT peptide array binding signal intensity
1,B2,0.25

# Molecular target: CaLsb1
# Test: as above
# Summary of the method: as §1
row,Binder,SPOT peptide array binding signal intensity
1,B2,0.25

# Molecular target: CaLsb4
# Test: as above
# Summary of the method: as §1
row,Binder,SPOT peptide array binding signal intensity
1,B2,≤ 0

# Molecular target: CaMyo5
# Test: as above
# Summary of the method: as §1
row,Binder,SPOT peptide array binding signal intensity
1,B2,293
